Over roughly 16,000 sequences, “rpm ratio (pull-down/input)” has its median near 0.94; the highest 2% begin near 1.7. This is one part of a sample in which the highest values are shown more often than they occur.
Target: T1, MBP-FoxP1dN (Mus musculus, UniProt P58462 326-579)
T1 sequence: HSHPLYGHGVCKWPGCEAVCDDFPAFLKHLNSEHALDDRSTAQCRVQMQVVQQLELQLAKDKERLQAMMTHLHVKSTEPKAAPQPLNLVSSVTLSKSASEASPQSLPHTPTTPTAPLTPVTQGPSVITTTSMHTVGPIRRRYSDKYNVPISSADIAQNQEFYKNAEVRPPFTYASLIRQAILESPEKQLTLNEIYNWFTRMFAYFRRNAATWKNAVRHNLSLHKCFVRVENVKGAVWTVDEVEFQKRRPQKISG
Experiment: PD-seq (MBP pull-down with sequencing); 20 mM Tris-HCl pH 7.5, 100 mM NaCl, 1.5 mM MgCl2, 0.4 uM protein, 0.1 uM dsDNA library, 30 min, room temperature, amylose pull-down; high values mean tight binding
Conditions: protein: recombinant; tags: His6-MBP; chain copies: 2; dsDNA, one strand shown
Method in brief: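 In Tris pH 7.5 buffer with NaCl and MgCl2, 0.4 µM His6-MBP-tagged mouse FoxP3 or FoxP1 fragment lacking the N-terminus, from E. coli, met 0.1 µM Klenow-filled double-stranded degenerate DNA library for 30 min at room temperature. Three washes on amylose resin followed capture of the complexes, then proteinase K release of DNA, PCR barcoding and Illumina sequencing. Binding is taken as pooled-replicate reads-per-million enrichment of pull-down relative to input.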

Sequence | binding signal
GATGATTGTTCTCCCAGCTGATGAATTGCAGCTATCGAGTAAACAAATTTTCCTAATCTTTCTGTTCAAGCGCCATCTAC | 1.15 RPM ratio (pull-down/input)
GATGATTGTTCTCCCAGCTGATGAATTTCGTCTCTCGAGTAAACAAATTTTCCTAATCTTTCTGTTCAAGCGCCATCTAC | 0.896 RPM ratio (pull-down/input)
GATGATTGTTCTCCCAGCTGATGAATTGTTTTTCTCGAGTAAACAAATTTTCCTAATCTTTCTGTTCAAGCGCCATCTAC | 2.22 RPM ratio (pull-down/input)
GATGATTGTTCTCCCAGCTGATGAATTTCTATTGTCGAGTAAACAAATTTTCCTAATCTTTCTGTTCAAGCGCCATCTAC | 1.91 RPM ratio (pull-down/input)
GATGATTGTTCTCCCAGCTGATGAATTGCGAATATCGAGTAAACAAATTTTCCTAATCTTTCTGTTCAAGCGCCATCTAC | 1.17 RPM ratio (pull-down/input)
GATGATTGTTCTCCCAGCTGATGAATTTTTGTTCTCGAGTAAACAAATTTTCCTAATCTTTCTGTTCAAGCGCCATCTAC | 0.963 RPM ratio (pull-down/input)
GATGATTGTTCTCCCAGCTGATGAATTGCAATTCTCGAGTAAACAAATTTTCCTAATCTTTCTGTTCAAGCGCCATCTAC | 1.38 RPM ratio (pull-down/input)
GATGATTGTTCTCCCAGCTGATGAATTATGTTTATCGAGTAAACAAATTTTCCTAATCTTTCTGTTCAAGCGCCATCTAC | 2.99 RPM ratio (pull-down/input)
GATGATTGTTCTCCCAGCTGATGAATTCAGGGGGTCGAGTAAACAAATTTTCCTAATCTTTCTGTTCAAGCGCCATCTAC | 0.723 RPM ratio (pull-down/input)
GATGATTGTTCTCCCAGCTGATGAATTAGACTGATCGAGTAAACAAATTTTCCTAATCTTTCTGTTCAAGCGCCATCTAC | 0.851 RPM ratio (pull-down/input)
GATGATTGTTCTCCCAGCTGATGAATTTTCAATATCGAGTAAACAAATTTTCCTAATCTTTCTGTTCAAGCGCCATCTAC | 1.06 RPM ratio (pull-down/input)
GATGATTGTTCTCCCAGCTGATGAATTGTGTAATTCGAGTAAACAAATTTTCCTAATCTTTCTGTTCAAGCGCCATCTAC | 1.32 RPM ratio (pull-down/input)
GATGATTGTTCTCCCAGCTGATGAATTCTGAACATCGAGTAAACAAATTTTCCTAATCTTTCTGTTCAAGCGCCATCTAC | 0.898 RPM ratio (pull-down/input)
GATGATTGTTCTCCCAGCTGATGAATTTACATCCTCGAGTAAACAAATTTTCCTAATCTTTCTGTTCAAGCGCCATCTAC | 1.26 RPM ratio (pull-down/input)
GATGATTGTTCTCCCAGCTGATGAATTGGTATTGTCGAGTAAACAAATTTTCCTAATCTTTCTGTTCAAGCGCCATCTAC | 2.44 RPM ratio (pull-down/input)
GATGATTGTTCTCCCAGCTGATGAATTCCAAGTATCGAGTAAACAAATTTTCCTAATCTTTCTGTTCAAGCGCCATCTAC | 0.949 RPM ratio (pull-down/input)
GATGATTGTTCTCCCAGCTGATGAATTTGTTTTTTCGAGTAAACAAATTTTCCTAATCTTTCTGTTCAAGCGCCATCTAC | 2.09 RPM ratio (pull-down/input)
GATGATTGTTCTCCCAGCTGATGAATTTATTATGTCGAGTAAACAAATTTTCCTAATCTTTCTGTTCAAGCGCCATCTAC | 1.4 RPM ratio (pull-down/input)
GATGATTGTTCTCCCAGCTGATGAATTTATTACATCGAGTAAACAAATTTTCCTAATCTTTCTGTTCAAGCGCCATCTAC | 1.21 RPM ratio (pull-down/input)
GATGATTGTTCTCCCAGCTGATGAATTCCTGTTATCGAGTAAACAAATTTTCCTAATCTTTCTGTTCAAGCGCCATCTAC | 1.65 RPM ratio (pull-down/input)

Sequence | binding signal
GATGATTGTTCTCCCAGCTGATGAATTTGCGTGCTCGAGTAAACAAATTTTCCTAATCTTTCTGTTCAAGCGCCATCTAC | 1.05 RPM ratio (pull-down/input)
GATGATTGTTCTCCCAGCTGATGAATTTTAGGGATCGAGTAAACAAATTTTCCTAATCTTTCTGTTCAAGCGCCATCTAC | 0.823 RPM ratio (pull-down/input)
GATGATTGTTCTCCCAGCTGATGAATTGACACAATCGAGTAAACAAATTTTCCTAATCTTTCTGTTCAAGCGCCATCTAC | 1.75 RPM ratio (pull-down/input)
GATGATTGTTCTCCCAGCTGATGAATTCCGACACTCGAGTAAACAAATTTTCCTAATCTTTCTGTTCAAGCGCCATCTAC | 0.88 RPM ratio (pull-down/input)
GATGATTGTTCTCCCAGCTGATGAATTAATGTAATCGAGTAAACAAATTTTCCTAATCTTTCTGTTCAAGCGCCATCTAC | 1.68 RPM ratio (pull-down/input)
GATGATTGTTCTCCCAGCTGATGAATTCCAACTTTCGAGTAAACAAATTTTCCTAATCTTTCTGTTCAAGCGCCATCTAC | 0.884 RPM ratio (pull-down/input)
GATGATTGTTCTCCCAGCTGATGAATTATCCGATTCGAGTAAACAAATTTTCCTAATCTTTCTGTTCAAGCGCCATCTAC | 0.95 RPM ratio (pull-down/input)
GATGATTGTTCTCCCAGCTGATGAATTGTTTGATTCGAGTAAACAAATTTTCCTAATCTTTCTGTTCAAGCGCCATCTAC | 1.33 RPM ratio (pull-down/input)
GATGATTGTTCTCCCAGCTGATGAATTCTTTTTGTCGAGTAAACAAATTTTCCTAATCTTTCTGTTCAAGCGCCATCTAC | 0.964 RPM ratio (pull-down/input)
GATGATTGTTCTCCCAGCTGATGAATTATTCTGGTCGAGTAAACAAATTTTCCTAATCTTTCTGTTCAAGCGCCATCTAC | 1.04 RPM ratio (pull-down/input)
GATGATTGTTCTCCCAGCTGATGAATTTGTACTATCGAGTAAACAAATTTTCCTAATCTTTCTGTTCAAGCGCCATCTAC | 1.22 RPM ratio (pull-down/input)
GATGATTGTTCTCCCAGCTGATGAATTACTATTGTCGAGTAAACAAATTTTCCTAATCTTTCTGTTCAAGCGCCATCTAC | 2.38 RPM ratio (pull-down/input)
GATGATTGTTCTCCCAGCTGATGAATTACCAACATCGAGTAAACAAATTTTCCTAATCTTTCTGTTCAAGCGCCATCTAC | 1.94 RPM ratio (pull-down/input)
GATGATTGTTCTCCCAGCTGATGAATTATTCTGATCGAGTAAACAAATTTTCCTAATCTTTCTGTTCAAGCGCCATCTAC | 0.97 RPM ratio (pull-down/input)
GATGATTGTTCTCCCAGCTGATGAATTCTCTGTTTCGAGTAAACAAATTTTCCTAATCTTTCTGTTCAAGCGCCATCTAC | 0.91 RPM ratio (pull-down/input)
GATGATTGTTCTCCCAGCTGATGAATTGAACGTCTCGAGTAAACAAATTTTCCTAATCTTTCTGTTCAAGCGCCATCTAC | 0.787 RPM ratio (pull-down/input)
GATGATTGTTCTCCCAGCTGATGAATTTTTTATGTCGAGTAAACAAATTTTCCTAATCTTTCTGTTCAAGCGCCATCTAC | 1.04 RPM ratio (pull-down/input)
GATGATTGTTCTCCCAGCTGATGAATTTTTATTATCGAGTAAACAAATTTTCCTAATCTTTCTGTTCAAGCGCCATCTAC | 2.02 RPM ratio (pull-down/input)
GATGATTGTTCTCCCAGCTGATGAATTCCCTGTTTCGAGTAAACAAATTTTCCTAATCTTTCTGTTCAAGCGCCATCTAC | 0.907 RPM ratio (pull-down/input)
GATGATTGTTCTCCCAGCTGATGAATTACTACCATCGAGTAAACAAATTTTCCTAATCTTTCTGTTCAAGCGCCATCTAC | 1.13 RPM ratio (pull-down/input)

Source: PMC12820563, “FoxP3 forms a head-to-head dimer in vivo and stabilizes its multimerization on adjacent microsatellites”
